# Data taken from PubChem BioAssay (EPA / NIEHS).
# Records with an inconclusive call do not appear. The source made the active and inactive calls. How the source made its calls, unless noted: active means hit-call score of the fitted dose curve at least 0.9, where 1 is the maximum; inconclusive means response in the unintended direction; inactive means score below 0.9.
# Experiments:
# [1] = Tanguay_ZF_120hpf_EYE_legacy: (Legacy) Oregon State University Tanguay Lab 120 Hour Post-fertilization zebrafish Assay for Eye Malformation (AID 2283636);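 further: binary presence or absence of eye malformation scored by brightfield in 120 hpf larvae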
# Summary of the method: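 5D wild-type embryos, pronase-dechorionated at 4 hpf; static exposure 6–120 hpf, 28C, dark; DMSO 0.64% final; 5uM trimethyltin chloride positive control. Binary eye-defect scoring at 120 hpf; dead embryos not scored.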
# [2] = Tanguay_ZF_120hpf_JAW_legacy: (Legacy) Oregon State University Tanguay Lab 120 Hour Post-fertilization zebrafish Assay for Jaw Malformation (AID 2283638);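 on AC50: active means more embryos with jaw malformation than DMSO controls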
# Summary of the method: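 Dechorionated Tropical 5D wild-type zebrafish embryos, one per well, exposed statically from 6 hpf to 120 hpf at 28C in 0.64% DMSO. Jaw malformation was scored by brightfield microscopy as present or absent. It was not scored in dead embryos.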
# [3] = Tanguay_ZF_120hpf_OTIC_legacy: (Legacy) Oregon State University Tanguay Lab 120 Hour Post-fertilization zebrafish Assay for Otic Vesicle Malformation (AID 2283639)
# Summary of the method: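 Statically exposed wild-type 5D zebrafish embryos, kept sealed and dark at 28C through 120 hours post fertilization, were examined by brightfield microscopy for otic vesicle defects. Responses were recorded as present or absent and analysed relative to DMSO.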
# [4] = Tanguay_ZF_120hpf_PE_legacy: (Legacy) Oregon State University Tanguay Lab 120 Hour Post-fertilization zebrafish Assay for Pericardial Edema (AID 2283640);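 on AC50: potency for increased incidence of pericardial edema versus DMSO baseline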
# Summary of the method: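 Tropical 5D wild-type zebrafish embryos were statically exposed until 120 hpf at 28C, with 0.64% DMSO final. Pericardial edema was scored by brightfield as present or absent; endpoints were not scored in dead embryos.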
# [5] = Tanguay_ZF_120hpf_SOMI_legacy: (Legacy) Oregon State University Tanguay Lab 120 Hour Post-fertilization zebrafish Assay for Somite Malformation (AID 2283647)
# Summary of the method: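 Dechorionated Tropical 5D wild-type zebrafish embryos, one per well from 6 hpf, statically exposed at 28C to 120 hpf in 0.64% DMSO; somite malformation scored present/absent by brightfield; trimethyltin 5 uM positive control; dead embryos not scored.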
# [6] = Tanguay_ZF_120hpf_PFIN_legacy: (Legacy) Oregon State University Tanguay Lab 120 Hour Post-fertilization zebrafish Assay for Pectoral Fin Malformation (AID 2283648);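 further: each larva judged yes or no for fin defect by brightfield with dead larvae skipped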
# Summary of the method: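 Binary pectoral fin malformation call at 120 hpf by brightfield microscopy; 5D wild-type zebrafish, chorion removed at 4 hpf, one embryo per well from 6 hpf, static exposure at 28C; DMSO (0.64% final) as baseline.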
# [7] = Tanguay_ZF_120hpf_CFIN_legacy: (Legacy) Oregon State University Tanguay Lab 120 Hour Post-fertilization zebrafish Assay for Caudal Fin Malformation (AID 2283649)
# Summary of the method: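 Dechorionated Tropical 5D wild-type embryos, one per well from 6 hpf, static exposure to 120 hpf at 28C in 0.64% DMSO. Caudal fin malformation scored by brightfield as present/absent; not scored in dead embryos.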
# [8] = Tanguay_ZF_120hpf_PIG_legacy: (Legacy) Oregon State University Tanguay Lab 120 Hour Post-fertilization zebrafish Assay for Pigmentation Malformation (AID 2283650)
# Summary of the method: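 Brightfield scoring of pigmentation malformation at 120 hpf, recorded as binary present/absent per larva. Exposure: dechorionated 5D wild-type embryos, one per well, static from 6 hpf at 28C, final DMSO 0.64% (vol/vol). Dead embryos not scored.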
# [9] = Tanguay_ZF_120hpf_SWIM_legacy: (Legacy) Oregon State University Tanguay Lab 120 Hour Post-fertilization zebrafish Assay for Swim Bladder Malformation (AID 2283654);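 further: swim bladder malformation in each larva scored yes or no under brightfield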
# Summary of the method: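 Tropical 5D embryos dechorionated at 4 hpf; 1 embryo/well from 6 hpf; static, sealed, dark exposure at 28C until 120 hpf; final DMSO 0.64%; 5uM trimethyltin chloride positive control; swim bladder defect recorded yes/no; dead embryos not scored.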
# [10] = Tanguay_ZF_120hpf_TRUN_legacy: (Legacy) Oregon State University Tanguay Lab 120 Hour Post-fertilization zebrafish Assay for Truncated Body (AID 2283655)
# Summary of the method: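 Dechorionated Tropical 5D wild-type embryos placed singly from 6 hpf and statically exposed to 120 hpf at 28C, final DMSO 0.64%. Truncated body scored as present/absent by brightfield; not scored in dead embryos.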
# [11] = Tanguay_ZF_120hpf_NC_legacy: (Legacy) Oregon State University Tanguay Lab 120 Hour Post-fertilization zebrafish Assay for Notochord and Tail Malformation (AID 2283656)
# Summary of the method: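 Binary scoring of notochord distortion by brightfield microscopy; embryos dying were not scored. Wild-type Tropical 5D embryos, chorion removed, exposed singly and statically from 6 to 120 hpf, 28C, sealed, 0.64% DMSO.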
# [12] = Tanguay_ZF_120hpf_YSE_legacy: (Legacy) Oregon State University Tanguay Lab 120 Hour Post-fertilization zebrafish Assay for Yolk Sac Edema (AID 2283634);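 on AC50: actives raise the incidence of yolk sac edema above the DMSO baseline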
# Summary of the method: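 Dechorionated Tropical 5D wild-type zebrafish embryos were exposed statically, one per well, from 6 to 120 hpf at 28C in 0.64% DMSO. Yolk sac edema was scored present/absent by brightfield at 120 hpf, and dead embryos were excluded.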
# [13] = Tanguay_ZF_120hpf_BRAI_legacy: (Legacy) Oregon State University Tanguay Lab 120 Hour Post-fertilization zebrafish Assay for Brain Malformation (AID 2283641)
# Summary of the method: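 Tropical 5D wild-type zebrafish embryos exposed statically until 120 hpf at 28C, 0.64% DMSO final, sealed and dark. Brain malformation scored present/absent by brightfield at 120 hpf; dead embryos excluded. Trimethyltin chloride 5uM positive control.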
# [14] = Tanguay_ZF_120hpf_SNOU_legacy: (Legacy) Oregon State University Tanguay Lab 120 Hour Post-fertilization zebrafish Assay for Snout Malformation (AID 2283637)
# Summary of the method: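 Binary brightfield scoring of snout malformation at 120 hpf. Dechorionated 5D wild-type embryos, one per well, static exposure from 6 hpf at 28C, sealed and dark; final DMSO 0.64% (vol/vol), DMSO as baseline; 5uM trimethyltin chloride positive control.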
# [15] = Tanguay_ZF_120hpf_CIRC_legacy: (Legacy) Oregon State University Tanguay Lab 120 Hour Post-fertilization zebrafish Assay for Circulatory Malformation (AID 2283651)
# Summary of the method: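 Embryos are dechorionated at 4 hpf, plated one per well at 6 hpf, then held under static exposure at 28C until 120 hpf. Malformations are recorded as binary calls; mortality excludes other endpoints.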
# [16] = read-out: kallikrein-3 (KLK3), KLK3 (gene 354); experiment: LTEA_HepaRG_KLK3: Life Technologies and Expression Analysis (LTEA) Assay for kallikrein-3 (KLK3) using HepaRG (AID 2283652; active means hit-call score of the fitted dose curve at least 0.9, where 1 is the maximum; inactive means score below 0.9); conditions: mRNA level, 48 h; actives raise or lower the signal
# Summary of the method: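 KLK3 transcript levels were measured by TaqMan qRT-PCR with normalisation to three housekeeping genes. HepaRG cultures received chemicals for 48 h at up to 100 uM (half-log, 8 points, 0.5% DMSO vehicle), fitted in both directions against DMSO.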
# [17] = read-out: solute carrier (SLC22A6), SLC22A6 (gene 9356); experiment: LTEA_HepaRG_SLC22A6: Life Technologies and Expression Analysis (LTEA) Assay for solute carrier (SLC22A6) using HepaRG (AID 2283653; active means hit-call score of the fitted dose curve at least 0.9, where 1 is the maximum; inactive means score below 0.9); conditions: mRNA level, 48 h; actives raise or lower the signal
# Summary of the method: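 Differentiated HepaRG cells exposed 48 h in serum-free induction medium to 8 half-log concentrations, top 100 uM, in 0.5% DMSO; SLC22A6 mRNA by Fluidigm qRT-PCR normalized to ACTB, GAPDH, POLR2A, fitted bidirectionally versus DMSO.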
# [18] = read-out: solute carrier (SLC10A1), SLC10A1 (gene 6554); experiment: LTEA_HepaRG_SLC10A1: Life Technologies and Expression Analysis (LTEA) Assay for solute carrier (SLC10A1) using HepaRG (AID 2283657; active means hit-call score of the fitted dose curve at least 0.9, where 1 is the maximum; inactive means score below 0.9); conditions: mRNA level, 48 h; actives raise or lower the signal
# Summary of the method: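 HepaRG, 48 h exposure, 8-pt half-log curve from 100 uM in 0.5% DMSO, duplicates. Read-out: TaqMan qRT-PCR of SLC10A1 mRNA, normalized to three housekeeping genes. Gain/loss fit vs DMSO baseline.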
# [19] = read-out: matrix metalloproteinase-1 (MMP1), MMP1 (gene 4312); experiment: LTEA_HepaRG_MMP1: Life Technologies and Expression Analysis (LTEA) Assay for matrix metalloproteinase-1 (MMP1) using HepaRG (AID 2283658; active means hit-call score of the fitted dose curve at least 0.9, where 1 is the maximum; inactive means score below 0.9); conditions: mRNA level, 48 h; actives raise or lower the signal
# Summary of the method: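 Differentiated human HepaRG cells, 48 h post-plating in serum-free induction medium, were exposed 48 h to eight half-log concentrations topping at 100 uM in 0.5% DMSO, duplicate. MMP1 mRNA measured by Fluidigm TaqMan qRT-PCR, normalized to ACTB, GAPDH, POLR2A; bidirectional fits versus DMSO.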
structure (smiles),measurement,setting,value
COc1cnc(OC)n2nc(NS(=O)(=O)c3c(OCC(F)F)cccc3C(F)(F)F)nc12,outcome,[1],inactive
same,outcome,[2],inactive
same,outcome,[3],inactive
same,outcome,[4],inactive
same,outcome,[5],inactive
same,outcome,[6],inactive
same,outcome,[7],inactive
same,outcome,[8],inactive
same,outcome,[9],inactive
same,outcome,[10],inactive
same,outcome,[11],inactive
C=CCC1=C(C)[C@@H](OC(=O)[C@@H]2[C@@H](C=C(C)C)C2(C)C)CC1=O,outcome,[12],inactive
same,outcome,[1],inactive
same,outcome,[4],inactive
same,outcome,[13],inactive
same,outcome,[5],inactive
same,outcome,[6],inactive
same,outcome,[7],inactive
same,outcome,[8],inactive
same,outcome,[9],inactive
same,outcome,[11],inactive
CCOP(=S)(OCC)SCn1c(=O)oc2cc(Cl)ccc21,outcome,[12],inactive
same,outcome,[1],inactive
same,outcome,[3],inactive
same,outcome,[13],inactive
same,outcome,[5],inactive
same,outcome,[6],inactive
same,outcome,[8],inactive
same,outcome,[9],inactive
same,outcome,[10],inactive
N#CC(CCc1ccc(Cl)cc1)(Cn1cncn1)c1ccccc1 (centres undefined),outcome,[12],inactive
same,outcome,[14],inactive
same,outcome,[2],inactive
same,outcome,[3],inactive
same,outcome,[4],inactive
same,outcome,[13],inactive
same,outcome,[5],inactive
same,outcome,[6],inactive
same,outcome,[7],inactive
same,outcome,[8],inactive
same,outcome,[9],inactive
same,outcome,[11],inactive
C=CCC1=C(C)C(OC(=O)C2C(C=C(C)C)C2(C)C)CC1=O (centres undefined),outcome,[12],inactive
same,outcome,[1],inactive
same,outcome,[2],inactive
same,outcome,[3],inactive
same,outcome,[4],inactive
same,outcome,[13],inactive
same,outcome,[5],inactive
same,outcome,[6],inactive
same,outcome,[7],inactive
same,outcome,[8],inactive
same,outcome,[9],inactive
same,outcome,[10],inactive
same,outcome,[11],inactive
CC1COC(Cn2cncn2)(c2ccc(Oc3ccc(Cl)cc3)cc2Cl)O1 (centres undefined),AC50,[12],8.51 µM (active)
same,AC50,[2],26.6 µM (active)
same,outcome,[3],inactive
same,outcome,[4],inactive
same,outcome,[5],inactive
same,AC50,[6],3.69 µM (active)
same,outcome,[9],inactive
same,outcome,[11],inactive
CC1=C(C(=O)Nc2ccccc2)SCCO1,outcome,[12],inactive
same,outcome,[2],inactive
same,outcome,[3],inactive
same,outcome,[4],inactive
same,outcome,[13],inactive
same,outcome,[7],inactive
same,outcome,[8],inactive
same,outcome,[10],inactive
same,outcome,[11],inactive
COC(=O)C=C(C)OP(=O)(OC)OC,outcome,[12],inactive
same,outcome,[1],inactive
same,outcome,[2],inactive
same,outcome,[4],inactive
same,outcome,[13],inactive
same,outcome,[5],inactive
same,outcome,[6],inactive
same,outcome,[7],inactive
same,outcome,[8],inactive
same,outcome,[15],inactive
same,outcome,[9],inactive
same,outcome,[10],inactive
CCNc1nc(Cl)nc(NCC)n1,outcome,[12],inactive
same,outcome,[1],inactive
same,outcome,[2],inactive
same,outcome,[3],inactive
same,outcome,[4],inactive
same,outcome,[13],inactive
same,outcome,[5],inactive
same,outcome,[6],inactive
same,outcome,[7],inactive
same,outcome,[9],inactive
same,outcome,[10],inactive
CCOC(=O)C(Cl)Cc1cc(-n2nc(C)n(C(F)F)c2=O)c(F)cc1Cl (centres undefined),AC50,[12],1.27 µM (active)
same,AC50,[1],1.7 µM (active)
same,AC50,[2],5.22 µM (active)
same,AC50,[3],1.82 µM (active)
same,AC50,[4],2.58 µM (active)
same,AC50,[13],2.91 µM (active)
same,AC50,[5],2.22 µM (active)
same,AC50,[6],2.19 µM (active)
same,AC50,[7],5.09 µM (active)
same,AC50,[8],1.88 µM (active)
same,outcome,[9],inactive
same,outcome,[10],inactive
same,outcome,[11],inactive
CC(C)Oc1cc(-n2nc(C(C)(C)C)oc2=O)c(Cl)cc1Cl,outcome,[12],inactive
same,outcome,[1],inactive
same,outcome,[13],inactive
same,outcome,[6],inactive
same,outcome,[7],inactive
same,outcome,[9],inactive
same,outcome,[10],inactive
same,outcome,[11],inactive
O=C(Nc1ccccc1)Nc1ccnc(Cl)c1,outcome,[12],inactive
same,outcome,[2],inactive
same,outcome,[3],inactive
same,AC50,[4],50.5 µM (active)
same,outcome,[13],inactive
same,outcome,[5],inactive
same,outcome,[7],inactive
same,outcome,[8],inactive
same,outcome,[9],inactive
same,outcome,[11],inactive
C=CC1(C)OC(=O)N(c2cc(Cl)cc(Cl)c2)C1=O (centres undefined),outcome,[12],inactive
same,outcome,[1],inactive
same,outcome,[2],inactive
same,outcome,[3],inactive
same,outcome,[4],inactive
same,outcome,[13],inactive
same,outcome,[5],inactive
same,outcome,[7],inactive
same,outcome,[8],inactive
same,outcome,[16],inactive
same,outcome,[17],inactive
same,outcome,[9],inactive
same,outcome,[10],inactive
same,outcome,[11],inactive
same,AC50,[18],77.2 µM (active)
same,outcome,[19],inactive
CN(C)C(=S)SSC(=S)N(C)C,outcome,[12],inactive
same,outcome,[1],inactive
same,outcome,[2],inactive
same,outcome,[3],inactive
same,outcome,[4],inactive
same,outcome,[13],inactive
same,outcome,[5],inactive
same,outcome,[6],inactive
same,outcome,[7],inactive
same,outcome,[8],inactive
same,outcome,[10],inactive
same,outcome,[11],inactive
